Compound activity deposited in PubChem by National Center for Advancing Translational Sciences (NCATS).
FLuc modulator = counter-screen for miR-21 project: firefly luciferase inhibitors or activators; P08659; purified FLuc, Km substrates, luminescence inhibition; Potency, µM (series often up to 57.5 µM), for the others: top-dose activity change, negative = inhibition, actives largely listed as inhibitors; 360,000 tested, 6.9% active; AID 588342;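 also: plate controls were vehicle for no effect and reference inhibitor for full effect; nearly all actives have a fitted effect of over 55% in size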
Target sequence (P08659 whole entry, looked up): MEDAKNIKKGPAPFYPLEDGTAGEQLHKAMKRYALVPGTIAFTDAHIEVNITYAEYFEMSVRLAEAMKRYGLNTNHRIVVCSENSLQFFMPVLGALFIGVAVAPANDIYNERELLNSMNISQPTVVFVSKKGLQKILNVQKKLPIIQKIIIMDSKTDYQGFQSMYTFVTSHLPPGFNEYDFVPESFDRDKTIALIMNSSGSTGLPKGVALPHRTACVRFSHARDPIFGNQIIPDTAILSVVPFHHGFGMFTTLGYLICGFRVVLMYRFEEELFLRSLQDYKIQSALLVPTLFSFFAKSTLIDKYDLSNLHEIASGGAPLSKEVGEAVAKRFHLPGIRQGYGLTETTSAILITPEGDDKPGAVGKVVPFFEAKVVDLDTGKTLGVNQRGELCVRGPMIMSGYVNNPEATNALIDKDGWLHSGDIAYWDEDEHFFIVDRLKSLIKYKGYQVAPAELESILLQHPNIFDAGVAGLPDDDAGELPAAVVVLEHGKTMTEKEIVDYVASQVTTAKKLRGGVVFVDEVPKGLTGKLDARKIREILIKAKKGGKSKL
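Purified P. pyralis luciferase (10nM final) with 10uM D-luciferin and 10uM ATP (Km levels) in 50mM Tris acetate pH 7.5, 10mM Mg acetate, 0.01% Tween-20, 0.05% BSA; qHTS 6-point titration, ~60 µM downward; luminescence read.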
Rab9 prom act = activates the Rab9 promoter | Huh7 Rab9 promoter-luciferase reporter, luminescence, 24 h | Potency, µM (highest dose often 9.22 µM), for inactives: at the top dose activation, negative = inhibition, hits mostly activators | 320,000 tested, 2.8% active | AID 485297; also: % of control where 0% means no effect; nearly all actives have a fitted effect of over 60% in size
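Huh7 cells stably carrying Rab9 promoter–luciferase reporter, plated 1500 cells/well, compound added after 2 h and incubated 24 h at 37 °C; luciferase luminescence then read after 10 min with detection reagent.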
ELG1 genotox = inducers of genotoxicity in HEK293T ELG1-luciferase cells | HEK293T ELG1-luciferase reporter, luminescence, 16 h | AID 504466 | 330,000 tested, 1.3% active | Potency, µM (highest dose often 46 µM), without a hit: at the top dose activity change, positive = activation, hits mostly activators; also: % of control where 0% means no effect; nearly all actives have a fitted effect of over 60% in size
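Quantitative HTS format in 1536-well plates. HEK293T ELG1-luciferase reporter cells receive test compound and are incubated 16 hr at 37 °C, 5% CO2; ONE-Glo added, 30 min room temperature, then luminescence read.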
SMN2 splice enh = SMN2 splice variant enhancement. HEK293 SMN2-luciferase splicing reporter, luminescence, 30-36 h. Potency, µM (highest dose often 46.1 µM), without a hit: at the top dose activity change, positive = activation, most hits filed as activators. 210,000 tested, 2.8% active. AID 1458; also: % of control where 0% means no effect; nearly all actives have a fitted effect of over 55% in size
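qHTS luciferase splicing reporter: luminescence rises when SMN2 exon 7 is included in transfected HEK293 cells. Compound exposure lasted 30-36 h at 37C, with 4.5 mM final sodium butyrate as control, followed by a ONE-Glo read.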
NPC1 promoter act = NPC1 promoter activation. Huh7 NPC1 promoter luciferase reporter, 24 h. Potency, µM (series often up to 9.22 µM), inactives show top-dose activation, actives largely listed as activators. 320,000 tested, 2.4% active; also: % of control where 0% means no effect; nearly all actives have a fitted effect of over 60% in size
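Huh7 cells stably carrying NPC1 promoter–luciferase, plated in Opti-MEM with 10% FBS for 2 h, were exposed to compound in DMSO for 24 h at 37 °C; luciferase reagent was added for 10 min and luminescence read.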
* marks the source's active call; other numbers are inactive results; [ ] = dose if it differs, or a comment. This is a sample that favours compounds with a hit; in the whole collection about 7.4% have one here. Calls follow the shape of the dose curve; as a rule, active = well fitted curve in the direction sought with a large enough effect; inconclusive = small, poorly fitted or top-dose-only effect, or another doubt; inactive = no such curve, though single readings can be large; an effect the other way counts as inactive or inconclusive. Potency is read from the fitted curve at half-maximal effect.

How did O=C(Nc1ccc(N2CCCCCC2)cc1)c1ccccc1Cl do in these assays?
FLuc modulator: 11µM*; Rab9 prom act: inconclusive; ELG1 genotox: inconclusive; SMN2 splice enh: 14µM*; NPC1 promoter act: 21%

Results for CN1CCN(c2ccc(-c3ccnn3C(=O)Nc3cccc(C(F)(F)F)c3)cc2)CC1 ?
FLuc modulator: 21µM*; Rab9 prom act: 23%[1.84 µM]; ELG1 genotox: inconclusive; SMN2 splice enh: 13µM*; NPC1 promoter act: 3.5µM*

What do the screens show for `CNc1nc(N/N=C/c2ccc([N+](=O)[O-])cc2)nc(Nc2ccccc2)n1`?
FLuc modulator: inconclusive; Rab9 prom act: -3%; ELG1 genotox: -3%; SMN2 splice enh: -30%; NPC1 promoter act: 0%

What do the screens show for `Cc1cc(NCc2ccccc2)n2ncc(-c3ccccc3)c2n1`?
FLuc modulator: 2.4µM*; Rab9 prom act: 0.89µM*; ELG1 genotox: 4.1µM*; NPC1 promoter act: 1.6µM*

Results for Cc1ccc(OCCSc2nc3ccc(NC(=O)c4cccs4)cc3s2)cc1 ?
FLuc modulator: -6%

How did CCOc1ccc(NC(=O)CCS(=O)(=O)c2ccc3nc(C)sc3c2)cc1 do in these assays?
FLuc modulator: 1%

Results for COc1ccc(N2CCN(C(=O)Cn3c(-c4cccs4)cc4ccccc43)CC2)cc1 ?
FLuc modulator: -3%

How did CC(C)[C@@H](CC(=O)N[C@@H]1CCCC[C@H]1C(=O)N[C@H](CC(=O)N[C@@H](CCC(=O)O)CC(=O)O)Cc1c[nH]c2ccccc12)NC(=O)C[C@H](CO)NC(=O)[C@@H]1CCCC[C@H]1N do in these assays?
SMN2 splice enh: 9%

Results for COc1ccc2c(c1OC)C(=O)N1N=C(c3ccc(Br)cc3)CC21 (stereo not given) ?
FLuc modulator: 24µM*; Rab9 prom act: 7%; ELG1 genotox: 0%; SMN2 splice enh: -30%; NPC1 promoter act: 3%

What do the screens show for `O=C(N/N=C/c1ccc(OC(F)F)cc1)c1ccc(Br)cc1`?
FLuc modulator: inconclusive; Rab9 prom act: 3%; ELG1 genotox: 7%; SMN2 splice enh: 19%; NPC1 promoter act: -1%

Results for Cc1ccc(Oc2ccc(C=O)cn2)cc1 ?
FLuc modulator: -1%; Rab9 prom act: -7%; ELG1 genotox: -7%; SMN2 splice enh: -21%; NPC1 promoter act: 0%

What do the screens show for `O=C(NCc1ccc(F)cc1)c1cc2n(n1)CCCN(Cc1ccc(F)cc1)C2=O`?
FLuc modulator: -7%; SMN2 splice enh: -15%

Results for O=C(CCN1C(=O)C2CCCCC2C1=O)Nc1nc2c(F)cc(F)cc2s1 (stereo not given) ?
FLuc modulator: -19%; Rab9 prom act: 1.4µM*; ELG1 genotox: inconclusive; NPC1 promoter act: 2.5µM*

What do the screens show for `N#CCC(=O)Nc1ccc(C(=O)NCCc2c[nH]c3ccccc23)cc1`?
FLuc modulator: 1%; Rab9 prom act: 4%; ELG1 genotox: 13%; NPC1 promoter act: 0%

How did COc1ccc(NC(=O)C(=O)NCC(c2ccco2)N2CCc3ccccc3C2)cc1OC (stereo not given) do in these assays?
FLuc modulator: 4%; Rab9 prom act: 3%; ELG1 genotox: -3%; NPC1 promoter act: -2%

What do the screens show for `COc1ccc(-c2cc(C(=O)Nc3ccc(S(=O)(=O)Nc4onc(C)c4C)cc3)c3ccccc3n2)cc1OC`?
FLuc modulator: 13µM*; Rab9 prom act: 9%; ELG1 genotox: 2%; NPC1 promoter act: 8%

What do the screens show for `O=c1[nH]c2ccccc2nc1-c1ccc(Cl)cc1`?
FLuc modulator: inconclusive; Rab9 prom act: 2.8µM*; ELG1 genotox: inconclusive; NPC1 promoter act: inconclusive

What do the screens show for `C=CCOn1c(=O)c(-c2cc3ccccc3o2)[n+]([O-])c2ccccc21`?
FLuc modulator: inconclusive; Rab9 prom act: 20%; ELG1 genotox: 9%; NPC1 promoter act: inconclusive

What do the screens show for `O=C(NCCc1ccccc1)c1ccccc1NC(=O)C1CCCO1` (stereo not given)?
FLuc modulator: inconclusive; Rab9 prom act: 1.3µM*; ELG1 genotox: inconclusive; SMN2 splice enh: 3.5µM*; NPC1 promoter act: 1.4µM*

Results for CCOc1ccc(NC(=O)CN(C)C(=O)Cc2c(C)nc3ccccc3c2C)cc1OCC ?
FLuc modulator: 3%; Rab9 prom act: -1%; ELG1 genotox: -10%; NPC1 promoter act: -4%

What do the screens show for `Cc1ccccc1OCC(=O)NNC(=O)C1CC(=O)N(c2ccc3c(c2)OCCO3)C1` (stereo not given)?
FLuc modulator: 4%; Rab9 prom act: -2%; ELG1 genotox: -2%; NPC1 promoter act: 1%

How did O=C(N/N=C/C1CC=CCC1)c1cc(Br)ccc1O (stereo not given) do in these assays?
FLuc modulator: 13µM*; Rab9 prom act: 1%; ELG1 genotox: 1%; SMN2 splice enh: 6%; NPC1 promoter act: -1%
